Screen size: about 52,000 compounds; about 4,300 (8.3%) were called active. Rule as the data show it: active = survival mostly below about 52% (no sharp cut-off); inactive = mostly above about 56%. Shown is part of a subset that was picked to be rich in actives.
What follows are molecules tested on DeltatarO mutant (assay: S. aureus survival, RN4220 and DeltatarO strains – OD600, teichoic acid synthesis inhibitors, primary screen (AID 463173)). Settings: S. aureus RN4220 wild type/DeltatarO growth, OD600, 18 h, active compounds read low, screened at 18.75 µg/mL (by protocol).

Compound	survival
CCOc1ccc(-c2cn3c(n2)sc2cc(C(=O)NCCc4ccc(OC)cc4OC)ccc23)cc1	40% (active)
Cc1ccc(S(=O)(=O)Nc2nc3n(n2)C(c2ccccc2Cl)C=C(c2ccccc2)N3)cc1 (stereo not drawn)	37% (active)
CN(C)c1ccc(/C=N/c2nc3ccccc3o2)cc1	85% (inactive)
CCOC(=O)c1cc2c(=O)n3ccccc3nc2n(CC2CCCO2)c1=NC(=O)c1ccccc1OCC (stereo not drawn)	51% (inactive)
CCn1cc(C(=O)NC(C)c2ccccc2)c(=O)c2cc(S(=O)(=O)N3CCc4ccccc4C3)ccc21 (stereo not drawn)	80% (inactive)
O=S(=O)(NCCc1ccccc1)c1ccc(N2CCCCS2(=O)=O)cc1	52% (active)
CCCCS(=O)(=O)c1oc(-c2ccc(F)cc2)nc1S(=O)(=O)c1ccc(C)cc1	30% (active)
Cc1ccccc1Cn1c(=O)n(CCc2ccccc2)c(=O)c2c(C)c(C)sc21	-6% (active)
Cc1ccc(C(=O)N/C(=C/c2ccccc2)C(=O)NCc2ccco2)cc1	95% (inactive)
Cc1ccc(-n2nc(C)c3c(C(=O)NCCc4ccc(S(N)(=O)=O)cc4)cc(C)nc32)cc1	118% (inactive)
CCCn1c2ccccc2c2cnn(CC(=O)NCc3ccccc3Cl)c(=O)c21	108% (inactive)
CCOc1ccc(NC(=O)NCc2cccn2Cc2ccccc2)cc1	72% (inactive)
COC(=O)C1=C(c2ccccc2)c2ccccc2S(=O)(=O)N1CC(=O)Nc1ccccc1Cl	37% (inactive)
CC(=O)c1ccc(NC(=O)CC2Oc3ccc(C)cc3NC2=O)cc1 (stereo not drawn)	85% (inactive)
CCN1C(=O)CC(C(=O)NC)SC1=Nc1cc(Cl)c(O)c(Cl)c1 (stereo not drawn)	75% (inactive)
Oc1cccc(-c2nc3ncccn3c2Nc2cccc(C(F)(F)F)c2)c1	62% (inactive)
O=C(CSc1nccn1Cc1ccccc1)Nc1ccc2c(c1)OCCO2	71% (inactive)
COc1ccccc1-n1c(SCC(=O)Nc2ccc(C)cc2)nc(O)cc1=O	61% (inactive)
CCCC(=O)c1ccc(OC(=O)c2c(-c3ccccc3Cl)noc2C)cc1	102% (inactive)
Cn1c(=O)nc2n(-c3ccc(Cl)c(Cl)c3)c3cc(Cl)ccc3cc-2c1=O	87% (inactive)
COc1ccc(NC(=O)c2cc3c(=O)n(Cc4ccco4)ccc3nc2C)c(OC)c1	81% (inactive)
CSc1nc(Nc2ccc(C)cc2C)cc(-c2ccccc2)n1	51% (inactive)
Cc1ccc(C)c(CN2C(=O)c3ccccc3Sc3ccc(C(=O)NCc4ccc5c(c4)OCO5)cc32)c1	89% (inactive)
Cc1ccc(NC(=O)C2CCN(S(=O)(=O)c3ccc4c(c3)CCCC(=O)N4)CC2)cc1N(C)C	120% (inactive)
Cc1ccc(NC(=O)Nc2ccc3nc(N4CCN(C)CC4)cc(C)c3c2)cc1C	101% (inactive)
COc1cc(NC(=O)CSc2nc(C)c(C(=O)Nc3ccccc3)c(-c3ccc(OC)c(OC)c3)c2C#N)c(OC)cc1Cl	61% (inactive)
Cc1ccc(C)c(NC(=O)C(C)n2c(=O)cc(C(F)(F)F)c3c(C)nn(C)c32)c1 (stereo not drawn)	89% (inactive)
Cc1ccc(C)c(N2CCN(C(=O)c3cc(S(=O)(=O)N4CCCC4)cn3C)CC2)c1	64% (inactive)

Reference: PubChem BioAssay AID463173 (ICCB-Longwood Screening Facility, Harvard Medical School, 2010)
